Here are results for 15 compounds from PubChem BioAssay (NCI).

About 83,000 compounds went through this panel and 20% of them were active in at least one assay; those are over-represented in the sample as a whole.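 Cells were grown in 96-well plates and exposed to the test compound at a single concentration for 48 hours; results are reported as percent growth, with values below 10 considered active.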 A number with no mark means an inactive call. Active and inactive are the calls of the source.

Holding throughout (test): NCI-60 one-dose screen, 48 h (100 = growth as untreated, 0 = no growth, -100 = all killed)
Holding throughout (details): 10 µM unless noted

Assay [1] has as its system T-47D breast.
The subject of assay [2] is BT-549 breast.
For assay [3], the system named is MDA-MB-435 melanoma.
Assay [4] deals with SW-620 colon.
In assay [5] the test system is MCF7 breast.
Assay [6] concerns HCT-116 colon.
Assay [7] has as its system HCC-2998 colon.
For assay [8], the system named is KM12 colon.

As to `COC1=C(OC)C(=O)C(CCCCCCCCCC[P+](c2ccccc2)(c2ccccc2)c2ccccc2)=C(C)C1=O`, the growth in assay [1] is -59% (active); in assay [2] it was -78.9% (active); in assay [3], -82.6% (active); in assay [4] it was -13.2% (active); in assay [5], -49.9% (active); in assay [6], 6.18% (active). Besides, the growth in assay [7] is -18.3% (active); in assay [8], -37.5% (active).

Take `O=C1/C(=C/c2ccccc2)CN(C(=O)CCN2CCC(=NO)CC2)C/C1=C\c1ccccc1`: the growth was -2.11% (active) in assay [1]; 2.46% (active) in assay [2]; -58.1% (active) in assay [3]; -52% (active) in assay [4]; -21.5% (active) in assay [5]; -68.7% (active) in assay [6]. Besides, the growth in assay [7] was -65.5% (active); in assay [8] it was -63.1% (active).

In the case of `COC(OC)c1ccccc1`, the growth in assay [1] was 99.4%; in assay [2] it was 92.4%; in assay [3] it was 102%; in assay [4], 114%; in assay [5] it was 99%; in assay [6], 98.5%. In addition, the growth is 93.6% in assay [7] and 112% in assay [8].

For the compound `CCCCOc1ccc(/C=C2/SC(N3CCCC3)=NC2=O)cc1`, the growth in assay [1] is 65.9%; in assay [2], 90.9%; in assay [3] it was 95.6%; in assay [4], 99.9%; in assay [5], 107%; in assay [6] it was 92.2%. Also, the results for the growth in assay [7] and in assay [8] were 109% and 99.5%, respectively.

With `COc1cccc(/C=C2\Oc3cc(OCCCN4CCCC4)ccc3C2=O)c1`, the growth in assay [1] is 88.1%; in assay [2], 92.6%; in assay [3], 99.2%; in assay [4], 92.2%; in assay [5], 51.2%; in assay [6] it was 21.1%. Besides, the figures for the growth in assay [7] and in assay [8] were 85.5% and 83.8%, respectively.

On to `COC(=O)c1nc(-c2ccccc2)oc1S(=O)(=O)N1CCN(c2cccc(Cl)c2)CC1`, for which the growth was 66.2% in assay [1]; 71% in assay [2]; 69.8% in assay [3]; 61.7% in assay [4]; 39.2% in assay [5]; 54.8% in assay [6]. For the same compound, the growth in assay [7] is 98.8%; in assay [8] it was 95.1%.

Take `CC1CCC(C)N(C)C1` (stereo not given): the growth in assay [1] is 96.9%; in assay [2], 87.6%; in assay [3], 111%; in assay [4], 113%; in assay [5], 96.5%; in assay [6], 97.9%. In addition, the growth is 85.2% in assay [7] and 110% in assay [8].

Turning to `COc1cc(C(=O)/C=C/c2ccc3nc(-c4cc(F)cc(F)c4)sc3c2)cc(OC)c1OC`, the growth in assay [1] was 102%; in assay [2], 95.3%; in assay [3], 106%; in assay [4], 104%; in assay [5], 97.5%; in assay [6] it was 87%. The growth in assay [7] was 93.1%; in assay [8], 108%.

For the compound `O=C1NN(C(=O)c2ccc(Cl)cc2)C(c2ccccc2)=N/C1=C\c1ccc(F)cc1`, the growth in assay [1] is 80.7%; in assay [2], 78.9%; in assay [3], 91.5%; in assay [4] it was 42.5%; in assay [5], 98.2%; in assay [6], 62.9%. Also, the growth is 95.3% in assay [7] and 59.1% in assay [8].

As for `COc1ccc2c(c1)[nH]c(=O)c1c3cc(C)c(C)cc3cn21`, the growth is -24.4% (active) in assay [1]; 0.0621% (active) in assay [2]; -60.8% (active) in assay [3]; -52.8% (active) in assay [4]; 3.58% (active) in assay [5]; -35.9% (active) in assay [6]. Further, the growth in assay [7] is 15.7%; in assay [8], -87.7% (active).

For the compound `COc1ccc(N=Cc2c(O)ccc3c2oc2cc(Cl)c(O)c(Cl)c23)cc1`, the growth in assay [1] was 87.9%; in assay [2], 53.3%; in assay [3] it was 94%; in assay [4], 99.2%; in assay [5], 69.6%; in assay [6], 91.5%. For the same compound, the figures for the growth in assay [7] and in assay [8] were 88.7% and 104%, respectively.

Turning to `CCCCCCCC/C=C/CCCCCCCC1=NC(C)(C)CN1C(C)(C)CO`, the growth in assay [1] was -10.2% (active); in assay [2] it was 76.3%; in assay [3] it was -18.9% (active); in assay [4] it was -85.1% (active); in assay [5], -44.3% (active); in assay [6], -99.4% (active). Further, the growth in assay [7] was -93.4% (active); in assay [8], -91.5% (active).

As to `COc1ccc(-c2ccc(C)n2-c2ccc(-c3nc4ccccc4s3)cc2)cc1`, the growth in assay [1] is 73.3%; in assay [2], 108%; in assay [3] it was 89.6%; in assay [4], 89.6%; in assay [5], 92.7%; in assay [6], 85.5%. For the same compound, the growth in assay [7] was 91.7%; in assay [8], 86.3%.

Turning to `ClC(Cl)c1nc(-c2ccccc2)nc2cc(-c3ccccc3)nn12`, the growth is 24.2% in assay [1]; 93.3% in assay [2]; 94.2% in assay [3]; 14.8% in assay [4]; 47.9% in assay [5]; 29.7% in assay [6]. Further, the results for the growth in assay [7] and in assay [8] were 88.9% and 37.3%, respectively.

`Cc1nn(-c2ccc([N+](=O)[O-])cc2)c2ncnc(NCCc3ccccc3)c12`: the growth is 93% in assay [1]; 114% in assay [2]; 94.9% in assay [3]; 99.4% in assay [4]; 93.1% in assay [5]; 92.5% in assay [6]. Besides, the values for the growth in assay [7] and in assay [8] were 101% and 96.1%, respectively.
